Bioassay records (PubChem BioAssay)
ALR inh: human ALR oxidase inhibition via reduced H2O2. P55789. purified ALR, DTT oxidation, H2O2 HRP-luminol luminescence. inhibition, % (no concentration beside the values). 3.8% of 290,000 active. AID 485317;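 active = mean replicate inhibition above about 79%, with every replicate also reaching it, limit read from the data; inconclusive = only one of the two criteria met; inactive = mean below limit and not every replicate reaching it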
Target sequence (P55789 whole entry, looked up): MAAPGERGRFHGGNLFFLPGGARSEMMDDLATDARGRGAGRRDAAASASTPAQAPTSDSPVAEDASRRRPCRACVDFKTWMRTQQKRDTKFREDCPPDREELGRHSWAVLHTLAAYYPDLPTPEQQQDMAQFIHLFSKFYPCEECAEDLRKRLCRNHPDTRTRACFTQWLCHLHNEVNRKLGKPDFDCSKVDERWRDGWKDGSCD
PABP polyA inh: PABP-poly(A) binding inhibition | P11940 | PABP-poly(A) RNA binding, fluorescence polarization | inhibition, % at 35 µM | 1% of 290,000 active | AID 2014;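 also: calls also rest on retests at 20 µM and on dose response follow-up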
Efflux pump inh: blocks antifungal efflux pumps in multiplex yeast assay. S. cerevisiae Candida pump triplex, Nile Red efflux. inhibition, % at 10 µM. 0.44% of 330,000 active;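 active = plate passing quality check with inhibition over a set limit, or well fluorescence over plate mean plus 4 SD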;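 also: Nile Red retained in pooled yeast measured as flow cytometry median fluorescence; 0% = buffer negative control and 100% = Enniatin B positive control; higher means more Nile Red kept so more efflux inhibition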
SUMO HTRF inh: SUMOylation inhibition; HTRF SUMOylation assay, SAE1/SAE2 + UBC9, in vitro; AID 2006; inhibition, % at 35 µM; 0.36% of 290,000 active; in the data active = inhibition above about 50%, passing the limit was not always enough; inconclusive = no clear call, values can overlap the other calls
Target sequence (P63279 whole entry, looked up): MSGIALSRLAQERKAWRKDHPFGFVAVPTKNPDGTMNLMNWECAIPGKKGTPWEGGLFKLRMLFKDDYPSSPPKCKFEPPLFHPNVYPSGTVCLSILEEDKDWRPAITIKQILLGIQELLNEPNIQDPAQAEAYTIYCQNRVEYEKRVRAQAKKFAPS
MLLE-PAM2 inh: inhibitors of microRNA-mediated deadenylation, human PABP1 MLLE binding; 0.36% of 360,000 active; GST-MLLE / FITC-PAM2 fluorescence polarization; inhibition, % at 20 µM; in the data active = inhibition above about 35%, passing the limit was not always enough;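 also: plate controls were DMSO wells with GST-MLLE for no effect and wells lacking GST-MLLE protein for full effect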
eIF4H inh: inhibitors of RNA binding by human eIF4H; Q15056; eIF4H fluorescence polarization binding assay; inhibition, % at 35 µM; 0.94% of 290,000 active;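 also: calls also rest on retests at 20 µM and on dose response follow-up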
* marks the source's active call; other numbers are inactive results; u = inconclusive; x = no result given; + = active, no number. Hits are enriched below; roughly 4.7% of the tested compounds scored in any of these assays. Unless noted, no rule for the calls is given here.

SMILES | ALR inh | PABP polyA inh | Efflux pump inh | SUMO HTRF inh | MLLE-PAM2 inh | eIF4H inh
CCN1CCN(C(=O)CN2C(=O)c3ccccc3S2(=O)=O)CC1 | -5.4 | x | 0.1 | x | 10.7 | x
Cc1oc(-c2ccc(Cl)cc2)nc1CS(=O)CC(=O)NCCCN(C)C1CCCCC1 (stereo unspecified) | 99.4* | 7.3 | 0.0 | 18.6 | 12.6 | 15.8
O=C(NCCCn1ccnc1)C(=O)NCC(c1cccnc1)N1CCN(c2ccccc2)CC1 (stereo unspecified) | 98.9* | 15.3 | 0.1 | 7.5 | 4.7 | 0.5
O=S(=O)(Cc1nnnn1-c1ccccc1)c1ccc(Cl)cc1 | -1.7 | 8.6 | 0.0 | 9.6 | 5.0 | -6.2
COCc1cc(C)nc(SCC(=O)Oc2ccc(Cl)cc2)c1C#N | 41.1 | 54.1* | 0.1 | 15.1 | 7.6 | +
O=C(COc1ccccc1Cl)NC1CC1 | -1.7 | 1.4 | -0.8 | 1.1 | 4.6 | 1.3
CC1C(=O)N2CCCc3cc(NC(=O)C(=O)NCCCc4ccccc4)cc1c32 (stereo unspecified) | -7.6 | x | -0.1 | x | 3.0 | x
CCOC(=O)C1CCN(S(=O)(=O)c2cccc(-c3csc(C)n3)c2)CC1 | 98.6* | -4.1 | -0.2 | 1.3 | 17.6 | -9.1
COc1ccc(NC2CCCN(C(=O)C3=NN(C)C(=O)CC3)C2)cc1OC (stereo unspecified) | 97.7* | -6.2 | -0.1 | 1.8 | -7.6 | -9.4
O=C(COc1coc(CN2CCN(c3ccccc3)CC2)cc1=O)NCC1CCCO1 (stereo unspecified) | 93.4* | x | 0.0 | x | 8.3 | x
O=c1c2c([nH]c3ccccc13)C(=C1CCCC1)CC2 | -15.2 | 69.6* | 0.0 | -4.1 | 4.1 | 82.3*
COc1ccc(OC)c(C2Nc3c(Cl)ccc(C(=O)O)c3C3C=CCC32)c1 (stereo unspecified) | -1.0 | 72.8 | -0.2 | 19.0 | 18.7 | 71.4*
COC(=O)C1CSC(C(=O)OC)N1C(=O)Nc1ccccc1 (stereo unspecified) | x | 2.3 | -0.1 | 4.4 | 22.1 | 7.0
S=c1[nH]nc(-c2ccncc2)n1/N=C/c1ccccc1 | x | -1.3 | 0.0 | -12.5 | -41.4 | 0.2
CC(=O)Nc1ccc(S(=O)(=O)N(C)CC(=O)Nc2ccccc2N2CCCC2)cc1 | 98.8* | x | 0.1 | x | 3.4 | x
CC(=O)Nc1ccc(N2CCN(c3ccc(F)cc3)CC2)cc1 | x | -7.1 | -0.3 | -5.8 | -14.7 | -3.2
O=[N+]([O-])c1ccc(OS(=O)(=O)Cc2ccccc2)cc1 | -0.5 | 70.3* | 0.4 | 8.4 | 6.9 | 2.5*
N#CC1=C(N)Oc2n[nH]c(-c3cccs3)c2C1c1ccco1 (stereo unspecified) | 75.0* | 50.9 | 0.1 | 28.9 | -68.8 | 42.6
CC1CCc2c(sc(NC(=O)c3ccccc3C(=O)O)c2C#N)C1 (stereo unspecified) | 96.8* | 3.8 | -0.2 | 12.4 | 0.3 | -4.4
CCCCn1c(SCCN2CCCCC2)nc2c1c(=O)n(C)c(=O)n2C | x | x | x | x | 6.5 | x
CCOCc1nc2nc(Cl)c(Cl)nc2[nH]1 | x | x | x | x | -7.1 | x
CCCc1c(O)nc(SCC(=O)NCCc2ccc(OC)c(OC)c2)[nH]c1=O | 98.1* | 6.9 | 0.0 | -3.4 | 15.1 | -2.7
COc1cc(/C(C)=N/NC(=O)C(O)(c2ccccc2)c2ccccc2)ccc1O | 98.4* | 4.5 | 0.0 | -12.2 | -14.5 | 0.4
NNC(=O)Cc1cccc2ccc(Cl)cc12 | x | x | x | x | -4.0 | x
O=S(=O)(Nc1ccccc1O)c1ccc(Cl)nc1 | 99.0* | -7.7 | 0.0 | -11.3 | 6.1 | 9.1
SMILES | ALR inh | PABP polyA inh | Efflux pump inh | SUMO HTRF inh | MLLE-PAM2 inh | eIF4H inh
CC(C)c1ccc(/C=C/C(=O)CCC(=O)O)cc1 | 97.8* | 10.2 | -0.1 | 20.1 | -3.9 | 1.3
O=C(NCC(c1cccnc1)N1CCN(c2ccc(F)cc2)CC1)C1CCCCC1 (stereo unspecified) | 98.1* | 4.4 | 0.2 | 0.6 | -11.8 | -2.1
Cc1cccc(Oc2ccc3c(c2)cc(C(=O)O)n3C)c1 | 98.0* | 3.8 | -0.1 | 12.0 | -15.8 | 6.9
CCCOc1ccc(CNC(=O)C2CCN(c3nnc(N4CCCC4=O)s3)CC2)cc1 | -17.0 | 0.5 | -0.1 | 5.6 | -3.1 | 11.2
Cc1ccc(NC(=O)CN(C)C(=O)CSc2nccn2C)cc1 | 3.1 | x | 0.1 | x | -18.9 | x
COc1cc(/C=C/C(=O)O)cc(S(=O)(=O)NNC(=O)c2ccc3c(c2)OCO3)c1OC | 89.9* | x | -0.1 | x | 10.8 | x
CC1CCC(C(C)C)C2=C1C(C#N)(C#N)C(C#N)(C#N)C(c1ccccc1)N2 (stereo unspecified) | 94.4* | 19.0 | -0.3 | 7.9 | -1.5 | 29.2
O=C(CSCc1ccc(Br)cc1)NC1CC1 | x | -7.8 | 0.1 | 8.8 | 3.8 | -8.1
C=C(C)CNC(=S)N/N=C/c1ccc(N2CCOCC2)cc1 | u | -3.2 | -0.2 | 2.0 | 6.4 | 7.6
CCC(C)(C)C1CCc2[nH]nc(C(=O)NCc3ccccn3)c2C1 (stereo unspecified) | 3.0 | x | -0.1 | x | -12.5 | x
CCn1c(=O)c(=O)[nH]c2cc(C(=O)NC(C)c3ccc(S(N)(=O)=O)cc3)ccc21 (stereo unspecified) | 97.0* | 9.1 | 0.2 | 22.6 | 16.7 | -2.4
CC(=O)Nc1ccc(NC(=O)c2ccc(-c3ccc([N+](=O)[O-])cc3)o2)cc1 | -30.8 | 6.6 | 0.2 | 15.3 | 1.2 | 53.4*
c1ccc2c(SCc3cn4ccccc4n3)nncc2c1 | 98.8* | 8.2 | 0.0 | -25.2 | -9.9 | 1.1
COC(=O)N/N=C/c1cc(C)n(-c2ccc(Br)cc2)c1C | 5.9 | 22.5 | -0.1 | 7.5 | -3.3 | 6.4
C[n+]1ccccc1/C=C/c1ccc2ncccc2c1 | -18.1 | 57.6* | 0.0 | 1.3 | -100.5 | 10.0
CCN1CCN(CCNC(=O)CSCc2nc(-c3ccc(OC)c(OC)c3)oc2C)CC1 | 99.4* | -12.4 | -0.1 | 14.8 | -11.7 | 9.8
COc1cc(C)c(C(=O)Oc2cc(C)c(C(=O)O)c(O)c2C)c(O)c1C | 96.8* | x | -0.2 | x | 0.2 | x
O=C(NCCCn1ccnc1)C(=O)NCC(c1ccco1)N1CCN(c2ccc(F)cc2)CC1 (stereo unspecified) | 98.2* | -1.2 | 0.1 | 12.6 | -14.4 | 6.2
COc1cc(/C=N/N(C)c2ccccc2)ccc1O | 98.9* | 5.9 | 0.3 | -0.2 | -7.7 | 3.2
COc1cccc(/C=N/NC(=O)CSCC(=O)Nc2ccccc2)c1O | 91.4* | 0.9 | -0.1 | -1.9 | -2.1 | 2.4
CCn1c(=O)c2ccccc2n(Cc2cccc([N+](=O)[O-])c2)c1=O | x | -3.3 | 0.0 | 5.3 | -7.4 | -2.2
O=C(Nc1nc2ccc(F)cc2s1)C1CCCO1 (stereo unspecified) | 98.7* | -3.9 | -0.2 | 1.8 | -7.1 | 6.6
